In the library only some 4.1% were active in any assay of this set; here they are far more common.
Shn3 inh set2 = Schnurri-3 reporter inhibition in Clone20 osteoblasts; Clone20 osteoblast Shn3 3'UTR firefly luciferase, 24 h; inhibition, % at 12.5 µM; hit rate 0.52% among 360,000; AID 588674;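 active means mean inhibition of at least 75% with every replicate also reaching 75%; inconclusive means mean inhibition at least 75% but some replicate below; inactive means mean inhibition below 75%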;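 further: 0% = median of neutral control wells and 100% = pilot-screen positive control compound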
TRPM1 prom inh = MITF TRPM1 promoter inhibition in SK-MEL-5 cells; SK-MEL-5 TRPM1 promoter luciferase, 24 h; inhibition, % at 12.5 µM; hit rate 0.83% among 330,000;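 active means mean inhibition across replicates of 60% or more, whatever share of single replicates reaches that level; inconclusive means some that reach 60%, reason not given; inactive means mean inhibition across replicates below 60%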
TWEAK Fn14 block = blocks TWEAK-Fn14 interaction in a reporter cell assay; TWEAK-stimulated Fn14 reporter cells, luciferase luminescence, 8 h; inhibition, % at 10 µM; hit rate 2% among 360,000; AID 1159606; in the data active means inhibition above about 50%
Peg3 prom inh = Peg3 promoter activity inhibition. HeLa PEG-Prom luciferase reporter, luminescence, overnight. inhibition, % at 20 µM. hit rate 1.7% among 360,000. AID 588405;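 active means inhibition of at least 50% at 20 µM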
TROY NFkB inh = blocks TROY-dependent signaling in reporter cells. Q293 LMP1-TROYcd NF-kB luciferase reporter, 4 h. inhibition, % at 10 µM. hit rate 0.98% among 360,000;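 active means compounds whose plate-normalised and pattern-corrected inhibition of the luciferase reporter signal at the single screening dose is 50% or more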
LMP1 NFkB inh = reduces LMP1-driven NF-kappaB luciferase signal; LMP1-induced NF-kappaB luciferase reporter cells, luminescence; inhibition, % at 12.5 µM; hit rate 0.69% among 350,000; AID 504558; in the data active means inhibition above about 41%; inconclusive means no clear call, values can overlap the other calls;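 further: 0% = neutral control wells and 100% = reference inhibitor control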
* marks the source's active call; other numbers are inactive results; ? = inconclusive; . = no result shown.

SMILES | Shn3 inh set2 | TRPM1 prom inh | TWEAK Fn14 block | Peg3 prom inh | TROY NFkB inh | LMP1 NFkB inh
O=[N+]([O-])c1ccc(/C=N/n2cnc3ccccc32)s1 | 90* | 86* | 54* | 38 | -16 | 37
COc1cc(OC)cc(C(=O)NNC(=O)CCC2CCCC2)c1 | -9 | . | -7 | 12 | 9 | 0
CCNC(=S)N(Cc1cccs1)Cc1cc2cc(OCC)ccc2[nH]c1=O | 3 | -3 | 76* | 21 | -17 | -1
N#CCCN(C(=O)COC(=O)c1cc(=O)[nH]c2ccccc12)c1ccccc1 | -9 | 7 | -18 | 13 | 9 | 0
Cc1cc(NCCCn2ccnc2)n2ncc(-c3ccccc3)c2n1 | 46 | 58 | 99* | 20 | 81* | 50*
Cc1cc2c(cc1C)CSC(c1ccc(O)cc1)SC2 | 3 | -2 | 55* | 9 | 33 | -8
COc1ccccc1-c1c(C)oc2c(CN3CCN(CCO)CC3)c(O)ccc2c1=O | -2 | 6 | 86* | -4 | . | -1
COc1ccc(Cl)cc1C(=O)Nc1nc2ccccc2[nH]1 | 7 | 54 | 95* | -12 | 71* | 18
CN=c1scc(C)n1/N=C/c1cc(Br)c(O)c(Br)c1 | 2 | 2 | -23 | -14 | 5 | 3
COC(=O)c1cc(CSc2nc3ccc(C)cc3[nH]2)oc1C | 41 | 10 | 92* | -63 | . | 11
NC(=O)COc1ccccc1C1=NO[C@@](CC(=O)O)(C(=O)Nc2ccc3c(c2)OCCO3)C1 | 8 | -19 | -1 | -4 | 7 | .
COC(=O)c1ccc(CNC(=O)Cn2cnc3c(OCc4ccccc4)ncnc32)cc1 | 0 | 3 | -27 | 84* | -9 | 0
CCOC(=O)c1c(NC(=O)c2ccco2)n(C2CCCCC2)c2nc3ccccc3nc12 | -7 | 6 | 88* | 27 | 71* | -7
CCOC(=O)c1sc(=NC(=O)c2cccs2)n(C)c1C | -83 | -41 | 30 | -282 | -34 | -30
C=C(C)CN(CC)C(=O)Cn1cnc2c(oc3ccccc32)c1=O | -15 | -5 | -11 | -10 | 54* | -5
CCN(C(=S)Nc1cccc2ccccc12)c1ccccc1 | 13 | . | 83* | 20 | 31 | 0
Cc1ccccc1OCC(=O)N/N=C/c1cccc(Oc2ccc([N+](=O)[O-])cc2[N+](=O)[O-])c1 | -17 | 5 | 63* | 13 | 30 | 0
COc1ccc(/C=N/Nc2cc(C)nc3ccccc23)cc1 | 11 | 78* | -26 | 103* | -4 | -1
CC(=O)c1cccc(NC(=O)COC(=O)c2ccc(S(C)(=O)=O)c([N+](=O)[O-])c2)c1 | 27 | 5 | 64* | 8 | 45 | -48
O=C1CC(Sc2nnc(-c3ccccc3O)o2)C(=O)N1c1ccccc1 (stereo not drawn) | 93* | 6 | 7 | 31 | 3 | -3
CCN(CC)S(=O)(=O)c1ccc(NC(=O)c2ccc(N(C)S(C)(=O)=O)cc2)cc1 | 23 | 36 | 50* | 31 | 26 | 13
CCC1CCC/C1=N\NC(=O)c1ccoc1C (stereo not drawn) | -19 | -13 | -8 | -16 | -36 | -3
COc1ccc(NS(=O)(=O)c2cc([N+](=O)[O-])ccc2N/N=C\c2c(C)[nH]c3ccccc23)cc1 | 9 | 8 | 10 | 27 | 14 | -8
Cc1cccc(C)c1N1CCN(CCn2c(=S)[nH]c3ccccc3c2=O)CC1 | -8 | 12 | -40 | -2 | 23 | 1
CCC[C@@H](CN[C@@H](CNC)C(C)C)NCCCCc1ccccc1 | 55 | 90* | -4 | 59* | -14 | -2
SMILES | Shn3 inh set2 | TRPM1 prom inh | TWEAK Fn14 block | Peg3 prom inh | TROY NFkB inh | LMP1 NFkB inh
Cc1ccc2c(c1)N(C(=O)CCC(=O)NC1CCC(C)CC1)CCO2 (stereo not drawn) | 1 | -3 | -2 | -3 | -6 | 0
COc1ccccc1NC(=O)CSc1ccc(-c2cccs2)nn1 | 4 | 0 | 53* | -19 | 26 | 4
COc1ccccc1NC(=O)Nc1nc(C(N)C(C)C)cs1 (stereo not drawn) | -14 | . | -4 | -31 | 12 | .
Cc1ccc(C(=O)N/C(=C\c2ccc(-c3cccc([N+](=O)[O-])c3)o2)C(=O)NCCCN2CCOCC2)cc1 | 4 | 16 | -25 | 94* | -25 | 7
CC1CCCCN1c1ncnc(N)c1[N+](=O)[O-] (stereo not drawn) | 14 | -8 | 61* | 9 | 37 | 22
CCOc1ccc(/C=C2\CCC(C3CCCC3)C2=O)cc1 (stereo not drawn) | -43 | -117 | 27 | -312 | 15 | -12
Cc1ccc(C)c(S(=O)(=O)N2CCN(Cc3cc4c(cc3O)OCO4)CC2)c1 | 10 | 0 | -19 | -1 | -41 | -2
COc1ccccc1NS(=O)(=O)c1cccc(NC(=O)c2ccc3ccccc3n2)c1 | 62 | 14 | 69* | 4 | 33 | 2
Cc1ccccc1N1C(=O)C(Cl)=C(N2CCOCC2)C1=O | -21 | 1 | 6 | 13 | 2 | 1
Cc1ccc(C(=O)N/C(=C/c2ccc(Cl)cc2)C(=O)NCC2CCCO2)cc1 (stereo not drawn) | -7 | -9 | 77* | -5 | 18 | 2
CN(CC(=O)Nc1c(Cl)cccc1Cl)C(=O)c1ccc(-n2cncn2)c([N+](=O)[O-])c1 | -5 | -5 | 0 | 12 | -8 | 9
CC(C)C(=O)Nc1cccc(COc2ccc(CN(Cc3ccccc3)C(=O)OC(C)(C)C)cc2)c1 | 47 | 19 | 70* | -9 | 22 | -6
CC(C)C[C@H]1CN([C@@H](CC(C)C)CN2CCC[C@@H]2CN2C(=S)NC[C@@H]2Cc2ccc(O)cc2)C(=S)N1CCc1ccccc1 | 2 | . | -8 | -17 | 15 | .
CCCn1c(C)cc(C(=O)COc2ccc(C)nc2[N+](=O)[O-])c1C | 27 | -2 | 45 | 12 | 26 | 12
CCN1CCN(c2cc(SC(C)C)nc(-c3ccc(OC)cc3)n2)CC1 | -22 | -3 | -9 | 53* | -6 | -10
Cn1cccc1C(=O)NNC(=O)COc1ccc(C#N)cc1 | -2 | -1 | -11 | 74* | 1 | -2
CCCCCC(=O)N(O)C1CC(=O)N(c2ccccc2)C1=O (stereo not drawn) | 4 | 1 | -28 | 37 | 1 | 23
CCOC(=O)CSc1c(-c2ccc(Cl)cc2)[nH]c2ccccc12 | 11 | 20 | 4 | 15 | -22 | 6
CCOc1ccc(C(=O)NNC(=O)CCNC(=O)c2ccco2)cc1OC | -14 | 6 | 3 | 12 | -4 | -1
COC(=O)C(Cc1ccccc1)NC(=O)C(CC(C)C)NC(=O)OC(C)(C)C (stereo not drawn) | -8 | -10 | -1 | 11 | -10 | -1
Cc1nn(-c2ccccc2)c(C)c1/C=N/n1c(-c2ccc(Cl)cc2)n[nH]c1=S | 11 | 4 | -23 | 53* | 12 | 3
CN1CCN(c2ccc(NC(=S)NC(=O)c3cccc4c(Br)cccc34)cc2)CC1 | 10 | -8 | -40 | -22 | -16 | 0
CN(C)C(=O)COc1ccc2ccc(=O)oc2c1 | -1 | -3 | -4 | -2 | 10 | -2

Source: PubChem BioAssay (several laboratories)
